Screening data: PubChem, National Center for Advancing Translational Sciences (NCATS)
Compounds with a hit are over-represented: about 2.1% of the library has one in this group of screens.
Abeta yeast res – A-beta toxicity reversal in yeast; yeast expressing A-beta42, growth rescue, OD600, 48 h; response scale: 0% DMSO, 100% iron-clioquinol control; Potency, µM (highest dose often 46.1 µM), actives largely listed as activators; 410,000 tested, 0.063% active; AID 1347071; note: nearly all actives have a fitted effect of over 55% in size
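Yeast A-beta toxicity model in growth medium with pinned compounds, 48 h at 30 C; growth read as absorbance at 600 nm. Normalized to FeCl3/clioquinol equimolar mix (positive) and DMSO (negative).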
FUS yeast rescue – rescues growth of FUS-expressing yeast. S. cerevisiae FUS-expressing, growth rescue, OD600, 24 h. AID 1347120. 390,000 tested, 0.24% active. Potency, µM (series often up to 76.6 µM), hits mostly activators;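 note: plate controls were DMSO vehicle for no effect and reference control for full effect; nearly all actives have a fitted effect of over 55% in size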
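Yeast expressing FUS under galactose induction, OD 0.005 in 2% galactose medium; compounds in a dilution series, 24 h at 30C. Growth rescue by absorbance at 600 nm; CP55940 positive control, DMSO negative.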
TDP-43 yeast inh – rescues yeast growth from TDP-43 toxicity. 410,000 tested, 1.8% active. Potency, µM (doses to about 46.1 µM), without a hit: top-dose growth rescue (activation), usual class: activators. AID 652104. TDP-43 expressing yeast growth rescue, BacTiter-Glo, 24 h; note: % of control where 0% means no effect; nearly all actives have a fitted effect of over 50% in size
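Yeast expressing TDP-43 (pregrown in raffinose, seeded at OD600=0.02 in galactose medium) exposed to compounds 24 hr at 30 deg C. Growth read by BacTiter-Glo luminescence; rescue of toxicity appears as increased signal.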
aSyn rescue – rescues yeast growth from alpha-synuclein toxicity; AID 652106; Yeast expressing alpha-synuclein, growth rescue, BacTiter-Glo, 24 h; 370,000 tested, 0.14% active; Potency, µM (highest dose often 46.1 µM), without a hit: top-dose growth rescue (activation), hits mostly activators; note: % of control where 0% means no effect; nearly all actives have a fitted effect of over 65% in size
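Readout is rescue of growth in alpha-synuclein-expressing yeast, so inhibitors of toxicity appear as activators. Growth after 24 hr at 30 deg C in galactose medium is quantified by luminescence.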
Active calls of the source: *; i = inactive; ? = inconclusive; / = no result shown; ! = not confirmed by another sample; [ ] = another dose, or the depositor's remark. Calls come from the whole dose curve; as a rule, active = well fitted curve in the direction sought with a large enough effect; inconclusive = small, poorly fitted or top-dose-only effect, or another doubt; inactive = no such curve, though single readings can be large; an effect the other way counts as inactive or inconclusive. Potency is the fitted concentration of half-maximal effect.

SMILES	Abeta yeast res	FUS yeast rescue	TDP-43 yeast inh	aSyn rescue
CC(=O)Nc1cccc(C(=O)OCC(=O)NC(=O)C2CCCCC2)c1	/	/	/	0%
CCc1ccc(-c2nc(CN3CCC(C(=O)NCc4ccc(F)cc4)CC3)c(C)o2)cc1	i	i	2µM*	/
Cc1nnc(SCc2ccc(Cl)cc2)c2cc3occc3n12	i	?	22%[9.22 µM]	/
COc1ccc(NC(=O)N2CCCc3ccccc32)cc1	i	i	16%	-1%
CC1CCN(c2oc(-c3ccco3)nc2S(=O)(=O)c2ccccc2)CC1	i	i	16µM*	-5%
COc1ccc(-c2cc(C3CCN(c4ccc(C(C)=O)cc4[N+](=O)[O-])CC3)[nH]n2)cc1	?	i	-2%	1%
O=C(CSc1nnnn1-c1cccc2c1CCCC2)N1CCCC1	i	i	20µM*	3%
CCOC(=O)c1c(N)n(CCOC(=O)c2cccs2)c2nc3ccccc3nc12	i	i	-7%	1%
CC(=O)Nc1ccc(NC(=O)CSc2nnc(-c3n[nH]c4c3CCC4)n2N)cc1	/	i	/	/
CCC12CN3CC(CC)(CN(C1)C3c1cc(Br)ccc1OC)C2=O (stereo not drawn)	i	i	2%	/
CCOc1ccc(CCNC(=O)CSc2nnnn2-c2ccccc2)cc1OCC	i	i	11%	-4%
COc1ccc(C2=NOC(Cn3nc(-c4ccccc4)cc3C(=O)NCc3cccs3)C2)cc1 (stereo not drawn)	i	32µM*	4%	8%
S=C(NCc1ccccn1)Nc1ccc(Cl)cc1Cl	i	i	11µM*	-16%
COc1ccccc1N1CCN(C(=O)c2oc3ccc(Br)cc3c2C)CC1	i	i	18µM*	4%
COc1ccc(OCCCC(=O)ON=C(N)c2ccccc2Cl)cc1	i	i	10µM*	4%[1.84 µM]
CC1C(=O)N(Cc2cn(CCC3OCCO3)nn2)CCS(=O)(=O)N1Cc1ccc(-c2ccc(Cl)c(Cl)c2)cc1 (stereo not drawn)	i	?	16µM*	26%
COc1ccc(S(=O)(=O)Nc2cccc(-c3ccc(N4CCCCCC4)nn3)c2)cc1	i	?	2%	/
O=C1CC(c2nnc(Cc3ccccc3Cl)o2)CN1c1ccccc1 (stereo not drawn)	i	i	24%	/
CC1CCCN(c2nc(-c3ccccc3O)nc3ccccc23)C1 (stereo not drawn)	i	i	20µM*	0%
CCCCCCCCN1C(=O)[C@@H](CC(=O)NCCC(C)C)C[C@@]2(C(=O)OC)C1=C[C@H](C(C)C)O[C@@H]2C1CC1	/	i	/	/
Cc1ccc(CNC(=O)CSc2nc3ccccc3nc2Cc2ccc(C)cc2)cc1	i	i	24%	/
CCn1c(=NC(=O)c2ccc(S(=O)(=O)N3CCCCC3)cc2)sc2cccc(OC)c21	i	i	-24%	/
O=C1c2ccccc2C(=O)N1c1cccc(N2C(=O)c3ccccc3C2=O)n1	/	/	/	-2%
CC(C)N(Cc1nc(-c2ccc(Cl)cc2)no1)C(=O)c1ccco1	i	i	35µM*	/
CC(C)CNC(=O)OCc1cn(Cc2cccc(F)c2F)nn1	/	i	/	/
SMILES	Abeta yeast res	FUS yeast rescue	TDP-43 yeast inh	aSyn rescue
Fc1ccc(C(Nc2ccccn2)c2c[nH]c3ccccc23)cc1 (stereo not drawn)	?	i	20µM*	?
COC(=O)c1cc2occc2n1Cc1nc(-c2ccccc2)oc1C	i	i	21%	/
CCN(CC)S(=O)(=O)c1ccc(NC(=O)CSc2nnc3c(n2)[nH]c2ccccc23)cc1	/	/	/	0%
O=C1[C@@H]2CSC(c3ccc(C(F)(F)F)cc3)N2C(=O)N1c1ccccc1 (stereo partly drawn)	i	i	13µM*	/
O=C(COc1ccccc1)Nc1nnc(-c2ccc(F)cc2)o1	?	i	?	18µM*
N/C(=N\OC(=O)C12CC3CC(CC(C3)C1)C2)c1ccncc1	i	i	13µM*	-18%
Cc1ccccc1C(=O)Nc1ccccc1NC(=O)c1ccccc1Br	i	i	1%	-3%
COC(=O)C1=NN(C(=O)c2ccc(Cl)cc2)C(O)(c2ccccc2)C1 (stereo not drawn)	i	i	27%	20µM*
CCOC(=O)Nc1ccc2c(c1)N(C(=O)CCN(C)C)c1ccccc1S2	i	i	20µM*	13%
O=c1oc2ccccc2cc1-c1csc(Nc2nc3c(F)cccc3s2)n1	i	/	-3%	1%
CCCOc1ccc(C(=O)c2nc3c(n2O)CCCC3)cc1	i	i	13µM*	/
CCCOc1ccc(CNC(=O)CCCN2C(=O)CSc3c2c(C)nn3-c2ccccc2)cc1	i	?	18µM*	/
Cc1cccc(C)c1OCc1cc(=O)n2c3c(sc2n1)CCCC3	i	i	35µM*	/
Fc1ccc(C[n+]2csc3ccccc32)cc1	i	/	28µM*	-9%
CCc1cccc(C)c1NC(=O)c1cc(S(=O)(=O)NCc2ccccc2Cl)ccc1F	i	i	-9%	/
O=C1C=C(c2ccc3c(c2)OCO3)C[C@@H](c2ccc(F)cc2)C1	i	i	?	2%
Nc1c(C(=O)NCc2ccco2)nnn1CC(=O)Nc1ccccc1	i	40µM*	-3%	-7%
COc1cccc(CNC(=O)COC(=O)c2cc([N+](=O)[O-])ccc2N2CCCC2)c1	i	/	35µM*	4%
CC(C)(C)Sc1ccc(/C=N/O)cc1[N+](=O)[O-]	i	i	16µM*	9%
O=C(Oc1c(Cl)cc(Cl)c2cccnc12)c1cccc([N+](=O)[O-])c1	i	i	2µM*	?
CC(C)(C)OC(=O)COc1cc(OCC(=O)OC(C)(C)C)c2c(=O)cc(-c3ccccc3)oc2c1	i	32µM*	18%	0%
COC(=O)c1ccc(NCc2cc(O)ccc2O)cc1O	i	/	25%	0%
O=S(=O)(Nc1ccc(N2CCOCC2)cc1)c1c(F)cc(F)cc1Br	i	i	?	22µM*
O=C(Nc1cccc(-c2nc3cccnc3s2)c1)c1ccco1	i	i	10µM*	-7%
COC(=O)[C@@]12CCCN1[C@H](c1ccc(-c3ccc(OC)cc3)cc1)[C@@H]1C(=O)N(C)C(=O)[C@@H]12	i	?	22µM*	1%
COc1ccc(N2CCN(C(=O)CCC(=O)N3CCOc4ccc(Cl)cc43)CC2)cc1	i	i	16µM*	10%
CCOc1nc(NC2CCCC2)nc(N2CCC(C)CC2)n1	?	i	18µM*	-15%
O=C(CS(=O)(=O)c1cccc2nsnc12)N1CCN(c2ccccc2F)CC1	i	i	6%	/
COc1cccc(N2CCN(C(=O)CCSCc3ccccc3F)CC2)c1	i	i	16µM*	2%
